# The list is not random: actives were taken first. Their share in the collection is about 3.5%.
# mHTT-CaM PPI inh: inhibitors of human mutant huntingtin-calmodulin interaction; P42858; AlphaScreen His-mHTT/GST-CaM binding, luminescence; inhibition, % at 15 µM; actives 3.6% (n = 190,000);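 note: 0% = both proteins with DMSO and 100% = one protein alone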
# Pf apPOL inh: Pf-apPOL DNA polymerase inhibition | Recombinant Pf-apPOL, molecular beacon fluorescence, 1.5 h | inhibition, % at 10 µM | actives 0.25% (n = 210,000)
# * hit, by the source's call; i = inactive; / = no result shown. Cut-off read from the data, not from the text of the source: active = inhibition above about 50%; inactive = the rest.
SMILES,mHTT-CaM PPI inh,Pf apPOL inh
O=S(=O)(Nc1nccs1)c1ccc2ccccc2c1,-2,/
CCCN1C(=O)/C(=C2/SC(=N)NC2=O)c2cc(Br)ccc21,5,-1
COc1cccc2nnc(NC(=O)Cc3cccc(F)c3)n12,9,4
CC(C)c1ccc(C2C3=C(CC(C)(C)CC3=O)NC3=C2C(=O)c2ccccc23)cc1 (centres undefined),65*,-5
COc1ccc(C(NC(C)=O)c2cc([N+](=O)[O-])c3cccnc3c2O)cc1 (centres undefined),100*,-7
CC(C)(C)N=C1Nc2ccccc2NC12CCCN(C(=O)Cc1cccs1)C2 (centres undefined),64*,0
O=C(NCCCc1ccccc1)C1CCN(c2nnc3ccc(Cl)cn23)CC1,3,-1
COc1ccc(OC)c(Nc2nc(Cl)nc(Nc3cc(OC)ccc3OC)n2)c1,53*,-2
COc1cccc(CNC(=O)N2CCCC3(C2)Nc2ccccc2NC3=NC(C)(C)C)c1 (centres undefined),69*,4
Cc1cc(C)c(NC(=O)C(C)Sc2ncn[nH]2)c(C)c1 (centres undefined),-6,-4
Cc1cccc(Nc2nccc(C3CCCN(C(=O)c4ccco4)C3)n2)c1 (centres undefined),77*,0
Cc1nc2ccc(NC(=O)N3CCCC3)cc2nc1C,0,1
O=C(O)CC(C(=O)O)n1nc(-c2ccccc2)cc1-c1ccccc1 (centres undefined),1,96*
O=C(/C=C/c1ccccc1)Nc1c2c(nn1-c1cccc(Cl)c1)CSC2,53*,-3
O=C(Nc1ccccc1NC(=O)c1ccccc1)c1ccccc1,-5,-19
O=C1c2ccc(Oc3ccc([N+](=O)[O-])cc3)cc2C(=O)N1c1ccc2c(c1)OCO2,-3,0
COc1ccccc1CNC(=O)C1CCCN(C(=O)Cc2cccc3ccccc23)C1 (centres undefined),0,-4
COCCn1cc2c3c(cccc31)CN(C(=O)COc1ccccc1)CC2,55*,-1
O=C(Nc1ccc(F)cc1)N1CCCN(CCc2ccccc2)CC1,/,0
COc1ccc(C2=N/C(=C\c3cccnc3)C(=O)O2)cc1,-3,2
CC(C)Cc1nc(SCC(=O)Nc2ccc(S(N)(=O)=O)cc2)n[nH]1,-5,62*
COc1cc(-c2nc3ccccn3c2N=Cc2cn[nH]c2-c2ccc(F)cc2)ccc1O,56*,-4
COc1ccc(CCNC(=O)c2nc(-c3cccc(F)c3)n3c2CCCCC3)cc1OC,51*,5
O=C(Nc1nccn(-c2cccc(Cl)c2)c1=O)c1ccccn1,-4,-3
CC1CCCC(NC(=O)C2CCCN(c3nc4ccccc4o3)C2)C1C (centres undefined),15,-17
SMILES,mHTT-CaM PPI inh,Pf apPOL inh
Cc1ccc(C2CC(c3ccccc3Cl)Nc3nc(N)nn32)cc1 (centres undefined),67*,-3
COC(=O)C12CC3CC(CC(NC(=O)c4ccc(Cn5ccnc5)cc4)(C3)C1)C2,0,-1
O=C(CSc1ncccn1)N1CCOCC1,3,4
Cc1ccc(N2CC(C(=O)Nc3ccc(Cl)cc3Cl)CC2=O)cc1 (centres undefined),-5,-5
Brc1ccc2c(c1)NC(c1ccccc1)=NC(c1ccncc1)=N2,71*,-5
CCCNC(=O)c1cc(C)nc2ccc(Cl)cc12,2,-3
O=C(Nc1nc2c(s1)CN(C(=O)c1cc(C3CC3)on1)CC2)c1ccco1,-10,-2
COc1ccc(C2CC(c3ccc(Br)cc3)Nc3ncnn32)c(OC)c1 (centres undefined),57*,-4
Cc1cc(C)nc(SC2=CS(=O)(=O)c3ccccc32)n1,-2,25
COc1ccccc1/C=C1\SC(=O)N(CN2CCCC2)C1=O,70*,-3
CCCC(=O)O/N=C1\CC(C)(C)Cc2noc(Cc3ccccc3)c21,i,-4
Cc1ccc(NC(=O)N2CC3CCCN3c3ccccc32)cc1Cl (centres undefined),89*,-5
Cc1ccccc1CNC(=O)C1(C)CCCN(S(=O)(=O)c2ccc(F)cc2)C1 (centres undefined),-6,-1
O=C(NCCCc1ccccc1)c1ccccc1Cl,-2,1
Cc1ccc2c(c1)/C(=C/c1ccc(Br)cc1)c1cccnc1-2,14,/
CC1=NOC(=O)/C1=C/c1ccc(N2CCOCC2)cc1,16,5
Cc1[nH]c2ccccc2c1C=C1C(=O)OC2(CCCC2)OC1=O,20,5
CCOc1ccccc1C(=O)N1CCc2c(c(C(=O)NCc3ccc(F)cc3)nn2C)C1,73*,-7
COc1ccc(C(CC(=O)N2CCCC2)c2c(OC)cc(OC)c3ccc(=O)oc23)cc1 (centres undefined),44,-1
COc1ccc(/C=C2\N=C(c3ccc(Cl)c([N+](=O)[O-])c3)OC2=O)c(OC)c1,3,6
CCN(C)c1ccc(/C=C(\C#N)c2[nH]nc(N)c2C#N)cc1,29,-3
Cn1nc(-c2nc(C3CC3)no2)c2c1CCN(C(=O)Nc1ccc(Cl)cc1)C2,63*,-8
O=C(Nc1ccc(Cl)cc1)N1CCN(Cc2nc3cccnc3n2-c2ccccc2)CC1,1,-1
CCOc1ccc(NC(=O)C2CN(S(=O)(=O)c3cccnc3)CC23CCCCC3)cc1 (centres undefined),52*,-1
Cc1ccc(O)c(NC(=O)CSc2n[nH]c(C)c2[N+](=O)[O-])c1,13,11
SMILES,mHTT-CaM PPI inh,Pf apPOL inh
Nc1ccc(S(=O)(=O)Nc2cccc3cccnc23)cc1,57*,-2
O=C(Nc1ccc(F)c(Cl)c1)c1cc([N+](=O)[O-])nn1Cc1ccccc1,92*,-7
O=c1c(NCc2ccccc2F)nc2ccncc2n1Cc1ccccc1,-4,-7
Cc1ccc(NC(=O)N2CCC(N3CCN(Cc4ccccc4)C3=O)CC2)cc1C,-3,-6
O=C(Nc1ccc(Cl)c(Cl)c1)N1CCCN(Cc2ccccc2)C1,95*,16
Cc1ccc(Cl)cc1NC(=O)N1CC2CCCN2c2ccccc21 (centres undefined),32,-3
Cc1ccsc1/C=C1\N=C(c2ccccc2)OC1=O,20,-5
COc1ccccc1C=C1Oc2c(ccc3c2CN(Cc2cccnc2)CO3)C1=O,42,-28
CNC(=O)c1cc(C)nc2ccc(F)cc12,14,-2
COc1cc(C2CC(=O)Oc3cc(O)ccc32)cc(OC)c1OC (centres undefined),3,-5
Cc1ccc2nc(-c3ccc(NC(=O)c4ccc(=O)n(C)n4)cc3)sc2c1,-12,-3
COc1ccc(CC(=O)NCc2c(C)cc(C)nc2-c2ccc(OC)cc2)cc1,-4,-7
Cc1ccc(S(=O)(=O)N2CCc3c(c(-c4nc(C)no4)nn3C)C2)cc1,11,-2
CCN(CC)Cc1c(O)ccc2c1OC(=Cc1ccccc1C)C2=O,10,0
Cn1ncc(N2CCCC(C(=O)Nc3ccc4c(c3)OCO4)C2)cc1=O (centres undefined),72*,21
Cc1ccc(Cn2cc(CCC(=O)NCc3ccco3)c3ccccc32)cc1,15,-14
Cc1ccnc(Nc2nc(CC(=O)Nc3ccc4c(c3)OCCO4)cs2)c1,16,0
Clc1ccc(CN2CCc3nc(N4CCN(c5ccccc5)CC4)ncc3C2)cc1,41,3
OC(COCC12CC3CC(CC(C3)C1)C2)CN1CCCC1 (centres undefined),11,-2
